Results: the supplement of paper PMC10849652
Targets with a hit are over-represented here; the source holds about 7,900 in all. About 0.6% of all pairs of compound and target were hits. A number with no mark means an inactive call.

What was measured:
Assay in all cases: log2 fold change, soluble protein after heating vs DMSO (PISA); higher = thermal stabilisation; K562 cells, 10 uM, 30 min; active = over 0.2 and 3.5 SD of the protein, either way, in both replicates (recomputed)
[1] = compound: C#Cc1cccc(Nc2ncnc3cc(OCCOC)c(OCCOC)cc23)c1 [erlotinib]
In short: (§1)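 Soluble protein was defined as the supernatant after 21,000xg for 90 min. It came from K562 cells at 2×10^6 cells/mL given 10 μM compound for 30 min, heated in aliquots for 3 min across 48°C-58°C, pooled, and extracted in PBS with 0.5% NP-40 at 4°C, and was quantified by TMTpro 16plex LC-MS/MS with equalised channel sums. Thermal stability against control samples, from duplicates, is reported as log2 fold change.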

[2] = compound: C/C(=N\NC(=O)C1=CC(=CC=C1)S(=O)(=O)N2CCOCC2)/C3=C(C=CC(=C3)Cl)O
In short: as §1

[3] = compound: C1=CC(=C(C=C1Cl)C2=NC3=NC=CN=C3C(=N2)NC4=CC=NC=C4)F
In short: as §1

[4] = compound: C1=CC(=CC=C1C2=NC3=C(N2)C=C(C=C3)C(=O)N)OC4=CC=C(C=C4)Cl
In short: as §1

[5] = compound: C1=CC2=C(C=CC(=C2)/C=C\3/C(=O)NC(=NCC4=CC=CS4)S3)N=C1
In short: as §1

[6] = compound: C1=CC2=NC=CN=C2C=C1/C=C/3\C(=O)NC(=O)S3
In short: as §1

[7] = compound: C1=CC=C(C=C1)C2=NC(=C(N2)C3=CC=NC=C3)C4=CC(=C(C=C4)Cl)O
In short: as §1

[8] = compound: C1=CC=C2C(=C1)C3=NNC4=CC=CC(=C43)C2=O
In short: as §1

[9] = compound: C1CCN(C1)C(=O)NC2=CC=CC(=C2)NC3=NC=C(C(=N3)NCCC4=CN=CN4)Br
In short: as §1

[10] = compound: C1CN(CCC1(CC2=CC=C(C=C2)Cl)N)C3=NC=NC4=C3C=CN4
In short: as §1

UniProt O00170, sequence (O00170 whole entry, looked up): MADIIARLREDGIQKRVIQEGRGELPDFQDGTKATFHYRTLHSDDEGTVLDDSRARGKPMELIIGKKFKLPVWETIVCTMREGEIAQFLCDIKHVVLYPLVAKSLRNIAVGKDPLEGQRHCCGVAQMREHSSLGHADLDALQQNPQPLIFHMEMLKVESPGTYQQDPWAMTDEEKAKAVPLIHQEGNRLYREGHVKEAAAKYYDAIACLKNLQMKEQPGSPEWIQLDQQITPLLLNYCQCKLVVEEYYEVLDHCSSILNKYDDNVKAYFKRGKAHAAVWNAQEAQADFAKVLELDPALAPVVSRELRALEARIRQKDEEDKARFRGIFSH
UniProt O95870, sequence (O95870 whole entry, looked up): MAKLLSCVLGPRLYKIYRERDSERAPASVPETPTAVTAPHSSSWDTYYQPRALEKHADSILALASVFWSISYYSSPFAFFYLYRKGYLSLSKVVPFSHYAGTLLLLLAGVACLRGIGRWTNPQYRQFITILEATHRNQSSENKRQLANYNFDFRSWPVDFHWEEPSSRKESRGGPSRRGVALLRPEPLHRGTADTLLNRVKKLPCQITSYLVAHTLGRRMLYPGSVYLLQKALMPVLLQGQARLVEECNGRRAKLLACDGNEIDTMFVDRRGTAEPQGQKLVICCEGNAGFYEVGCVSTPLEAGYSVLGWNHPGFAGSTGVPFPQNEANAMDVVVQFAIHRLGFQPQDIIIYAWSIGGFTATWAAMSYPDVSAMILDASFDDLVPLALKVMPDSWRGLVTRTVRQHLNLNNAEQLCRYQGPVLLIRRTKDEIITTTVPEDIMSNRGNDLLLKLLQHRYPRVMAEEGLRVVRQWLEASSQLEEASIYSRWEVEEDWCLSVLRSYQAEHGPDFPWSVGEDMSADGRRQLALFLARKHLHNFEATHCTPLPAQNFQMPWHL
UniProt Q9Y679, sequence (Q9Y679 whole entry, looked up): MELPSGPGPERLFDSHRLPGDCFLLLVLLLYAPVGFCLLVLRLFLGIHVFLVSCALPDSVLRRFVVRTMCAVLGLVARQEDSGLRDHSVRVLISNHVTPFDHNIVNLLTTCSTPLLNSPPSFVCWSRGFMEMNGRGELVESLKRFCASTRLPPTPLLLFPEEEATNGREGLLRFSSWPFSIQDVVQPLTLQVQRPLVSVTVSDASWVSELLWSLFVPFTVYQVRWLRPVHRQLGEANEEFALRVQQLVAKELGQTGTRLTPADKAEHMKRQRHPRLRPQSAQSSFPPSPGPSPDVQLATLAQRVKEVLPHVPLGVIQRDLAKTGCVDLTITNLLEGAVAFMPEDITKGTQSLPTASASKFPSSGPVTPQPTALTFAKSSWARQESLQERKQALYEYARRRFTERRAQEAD
UniProt Q8NBU5, sequence (Q8NBU5 whole entry, looked up): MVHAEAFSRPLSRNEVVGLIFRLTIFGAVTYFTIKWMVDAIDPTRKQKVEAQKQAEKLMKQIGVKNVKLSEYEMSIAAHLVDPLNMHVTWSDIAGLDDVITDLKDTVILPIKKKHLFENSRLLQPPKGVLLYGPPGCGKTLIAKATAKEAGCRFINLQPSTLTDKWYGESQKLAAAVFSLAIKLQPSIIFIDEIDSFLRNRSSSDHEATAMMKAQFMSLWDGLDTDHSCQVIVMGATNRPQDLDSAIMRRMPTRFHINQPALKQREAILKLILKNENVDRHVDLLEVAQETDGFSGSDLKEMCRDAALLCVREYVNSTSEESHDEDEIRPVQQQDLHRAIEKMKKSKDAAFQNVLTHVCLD
UniProt Q9HC16, sequence (Q9HC16 whole entry, looked up): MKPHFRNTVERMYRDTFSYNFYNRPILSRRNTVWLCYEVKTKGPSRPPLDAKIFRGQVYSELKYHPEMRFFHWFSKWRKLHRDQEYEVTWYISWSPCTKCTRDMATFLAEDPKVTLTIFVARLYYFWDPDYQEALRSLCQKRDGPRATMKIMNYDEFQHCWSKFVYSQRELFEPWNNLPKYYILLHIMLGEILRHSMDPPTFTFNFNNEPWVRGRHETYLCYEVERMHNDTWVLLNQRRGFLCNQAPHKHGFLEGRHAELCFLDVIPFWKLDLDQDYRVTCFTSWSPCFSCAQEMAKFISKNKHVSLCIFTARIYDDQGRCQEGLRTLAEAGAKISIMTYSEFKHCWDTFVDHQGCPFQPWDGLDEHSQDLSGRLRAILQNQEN
UniProt Q96GS6, sequence (Q96GS6 whole entry, looked up): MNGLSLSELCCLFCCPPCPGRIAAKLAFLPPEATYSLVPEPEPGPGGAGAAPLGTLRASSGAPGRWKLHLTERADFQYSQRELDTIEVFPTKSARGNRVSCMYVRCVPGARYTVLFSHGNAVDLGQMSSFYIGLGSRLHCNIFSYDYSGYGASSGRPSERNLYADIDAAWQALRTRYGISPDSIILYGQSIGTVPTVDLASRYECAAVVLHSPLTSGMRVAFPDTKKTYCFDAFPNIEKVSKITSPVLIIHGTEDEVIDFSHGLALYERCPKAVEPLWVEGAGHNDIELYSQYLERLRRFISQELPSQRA
UniProt Q15057, sequence (Q15057 whole entry, looked up): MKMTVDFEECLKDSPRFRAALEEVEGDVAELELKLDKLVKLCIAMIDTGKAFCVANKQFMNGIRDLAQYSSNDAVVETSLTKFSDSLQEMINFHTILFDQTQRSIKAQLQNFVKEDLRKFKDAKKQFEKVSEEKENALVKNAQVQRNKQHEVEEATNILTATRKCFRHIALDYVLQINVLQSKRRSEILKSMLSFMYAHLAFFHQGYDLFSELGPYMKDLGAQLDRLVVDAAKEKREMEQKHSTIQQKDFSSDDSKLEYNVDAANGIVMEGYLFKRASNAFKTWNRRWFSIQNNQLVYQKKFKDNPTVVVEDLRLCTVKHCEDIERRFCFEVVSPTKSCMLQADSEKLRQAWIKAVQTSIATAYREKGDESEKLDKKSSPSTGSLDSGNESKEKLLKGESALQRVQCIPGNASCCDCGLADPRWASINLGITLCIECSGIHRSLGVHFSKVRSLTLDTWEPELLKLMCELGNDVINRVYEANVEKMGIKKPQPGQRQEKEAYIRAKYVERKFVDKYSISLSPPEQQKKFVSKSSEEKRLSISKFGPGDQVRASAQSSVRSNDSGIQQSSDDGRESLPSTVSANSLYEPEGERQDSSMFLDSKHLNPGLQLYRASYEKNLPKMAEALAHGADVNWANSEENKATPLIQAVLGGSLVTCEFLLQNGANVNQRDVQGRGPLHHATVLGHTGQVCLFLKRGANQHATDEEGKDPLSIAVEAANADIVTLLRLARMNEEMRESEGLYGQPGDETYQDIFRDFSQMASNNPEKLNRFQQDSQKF
UniProt Q9NSY1, sequence (Q9NSY1 whole entry, looked up): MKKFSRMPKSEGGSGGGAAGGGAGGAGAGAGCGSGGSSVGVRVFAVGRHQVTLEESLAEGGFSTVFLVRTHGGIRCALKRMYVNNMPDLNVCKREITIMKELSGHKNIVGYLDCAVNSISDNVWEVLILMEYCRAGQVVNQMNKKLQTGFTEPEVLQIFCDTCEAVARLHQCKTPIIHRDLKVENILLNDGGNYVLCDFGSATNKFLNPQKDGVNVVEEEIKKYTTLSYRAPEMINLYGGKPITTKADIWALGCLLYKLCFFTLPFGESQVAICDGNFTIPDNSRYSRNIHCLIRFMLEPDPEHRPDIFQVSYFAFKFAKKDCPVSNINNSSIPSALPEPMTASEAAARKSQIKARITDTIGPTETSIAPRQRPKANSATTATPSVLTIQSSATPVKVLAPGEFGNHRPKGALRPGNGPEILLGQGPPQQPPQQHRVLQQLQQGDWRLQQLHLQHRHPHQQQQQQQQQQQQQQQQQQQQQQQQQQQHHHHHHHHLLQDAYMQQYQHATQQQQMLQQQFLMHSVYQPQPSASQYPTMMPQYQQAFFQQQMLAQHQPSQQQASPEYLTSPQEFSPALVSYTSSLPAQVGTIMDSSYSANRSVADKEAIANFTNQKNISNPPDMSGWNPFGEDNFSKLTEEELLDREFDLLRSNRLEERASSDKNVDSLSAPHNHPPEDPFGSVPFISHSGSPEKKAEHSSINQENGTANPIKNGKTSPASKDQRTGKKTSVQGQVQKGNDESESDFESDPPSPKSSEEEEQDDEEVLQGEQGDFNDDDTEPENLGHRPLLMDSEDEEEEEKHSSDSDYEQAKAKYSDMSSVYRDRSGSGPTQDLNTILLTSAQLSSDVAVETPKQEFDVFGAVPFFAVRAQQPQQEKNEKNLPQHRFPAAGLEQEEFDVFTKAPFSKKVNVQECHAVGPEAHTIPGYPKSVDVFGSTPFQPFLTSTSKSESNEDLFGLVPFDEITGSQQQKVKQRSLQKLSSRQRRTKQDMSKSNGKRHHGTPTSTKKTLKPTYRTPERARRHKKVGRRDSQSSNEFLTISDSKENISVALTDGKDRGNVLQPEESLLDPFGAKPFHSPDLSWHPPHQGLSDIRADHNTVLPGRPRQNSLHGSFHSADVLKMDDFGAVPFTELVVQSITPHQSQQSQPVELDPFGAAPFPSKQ
UniProt Q9UKG1, sequence (Q9UKG1 whole entry, looked up): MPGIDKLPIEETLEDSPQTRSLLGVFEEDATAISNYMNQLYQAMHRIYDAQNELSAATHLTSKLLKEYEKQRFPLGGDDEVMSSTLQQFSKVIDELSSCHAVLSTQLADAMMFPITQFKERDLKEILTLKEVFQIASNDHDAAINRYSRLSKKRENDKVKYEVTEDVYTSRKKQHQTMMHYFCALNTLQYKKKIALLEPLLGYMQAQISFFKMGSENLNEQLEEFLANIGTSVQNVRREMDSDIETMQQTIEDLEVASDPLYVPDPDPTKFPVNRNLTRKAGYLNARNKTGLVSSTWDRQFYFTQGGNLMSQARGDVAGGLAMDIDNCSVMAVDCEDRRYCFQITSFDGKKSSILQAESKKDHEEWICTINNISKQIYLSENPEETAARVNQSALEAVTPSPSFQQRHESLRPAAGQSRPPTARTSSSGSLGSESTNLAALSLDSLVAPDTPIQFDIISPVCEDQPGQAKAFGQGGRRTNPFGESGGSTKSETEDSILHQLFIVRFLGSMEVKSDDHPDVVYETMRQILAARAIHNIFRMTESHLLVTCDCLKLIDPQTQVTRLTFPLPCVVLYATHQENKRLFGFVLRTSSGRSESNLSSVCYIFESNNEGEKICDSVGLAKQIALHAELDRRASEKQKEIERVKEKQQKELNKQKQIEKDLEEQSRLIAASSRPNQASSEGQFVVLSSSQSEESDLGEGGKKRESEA

Row | Target | log2 fold change [1] | log2 fold change [2] | log2 fold change [3] | log2 fold change [4] | log2 fold change [5] | log2 fold change [6] | log2 fold change [7] | log2 fold change [8] | log2 fold change [9] | log2 fold change [10]
1 | APOBEC3G (UniProt Q9HC16) | -0.087 | 0.027 | -0.124 | 0.047 | -0.005 | 0.056 | -0.056 | 0.109 | 0.181 | -0.362
2 | AIF1 (UniProt P55008) | 0.155 | -0.02 | 0.09 | 0.08 | -0.051 | 0.093 | 0.058 | -0.126 |  | 
3 | ATOX1 (UniProt O00244) | -0.033 | 0.307 | 0.141 | 0.068 | -0.089 | 0.074 | 0.242 | 0.112 | -0.061 | 0.024
4 | AUP1 (UniProt Q9Y679) | 0.018 | 0.055 | 0.068 | 0.049 | 0.006 | 0.055 | 0.078 | 0.004 | -0.031 | -0.018
5 | B4GALNT1 (UniProt Q00973) | -0.176 | -0.006 | 0.029 | 0.101 | 0.124 | -0.038 | -0.073 | -0.189 | 0.069 | -0.141
6 | ATAD1 (UniProt Q8NBU5) | 0.037 | 0.036 | 0.295 (active) | 0.021 | 0.054 | -0.022 | 0.059 | 0.123 | 0 | -0.006
7 | AGPS (UniProt O00116) | 0.046 | 0.055 | 0.092 | 0.256 (active) | 0.055 | 0.031 | 0.175 | 0.043 | -0.01 | 0.077
8 | ACACB (UniProt O00763) | 0.048 | -0.094 | -0.212 | -0.108 | 0.07 | -0.123 | 0.132 | -0.028 | -0.059 | -0.143
9 | AGPAT3 isoform 3 (UniProt Q9NRZ7) | 0.009 | -0.008 | 0.028 | -0.009 | 0.028 | 0.12 | 0.04 | 0.006 | 0 | 0.067
10 | ACSL4 (UniProt O60488) | 0.16 | 0.02 | -0.021 | 0.727 (active) | 0.13 | 0.024 | 0.226 | 0.357 (active) | -0.058 | -0.002
11 | AIP (UniProt O00170) | 0.035 | 0.096 | 0.133 | -0.006 | 0.042 | 0.048 | -0.01 | 0.011 | 0.005 | -0.026
12 | ALDH18A1 (UniProt P54886) | 0.016 | 0.092 | 0.089 | -0.084 | -0.007 | -0.204 | -0.093 | -0.091 | -0.015 | -0.057
13 | ABHD17A isoform 2 (UniProt Q96GS6) | 0 | -0.011 | -0.028 | 0.223 | 0.035 | 0.042 | 0.017 | 0.008 | -0.068 | 0.11
14 | ANAPC2 (UniProt Q9UJX6) | -0.028 | 0.064 | -0.002 | 0.018 | 0.002 | 0.144 | -0.029 | 0.022 | -0.033 | -0.022
15 | ATF7 isoform 6 (UniProt P17544) | -0.011 | -0.148 | -0.043 | 0.021 | 0.032 | -0.055 | 0.08 | 0.085 | -0.004 | -0.117
16 | BMP2K (UniProt Q9NSY1) | 0.079 | -0.16 | -0.016 | -0.024 | 0.178 | -0.042 | -0.012 | 0.388 (active) | 0.353 | -0.061
17 | APOB (UniProt P04114) | 0.062 | 0.008 | 0.042 | -0.024 | -0.018 | 0.05 | 0.046 | -0.011 | 0.018 | -0.174
18 | AKR1C3 (UniProt P42330) | 0.063 | 0.067 | 0.117 | -0.095 | 0.02 | 0.067 | 0.796 (active) | -0.022 | 0.031 | 0.044
19 | ACP2 (UniProt P11117) | 0.031 | 0.004 | 0.061 | 0.019 | 0.019 | -0.01 | 0.022 | -0.022 | -0.003 | 0.045
20 | BCL9L (UniProt Q86UU0) | 0.01 | -0.256 | -0.008 | 0.049 | 0.036 | -0.048 | -0.128 | 0.07 | -0.052 | 0.091
21 | ABHD16A (UniProt O95870) | -0.036 | 0.02 | -0.048 | 0.161 | 0.208 | -0.094 | 0.036 | 0.009 | -0.005 | 0.023
22 | ALDH2 (UniProt P05091) | -0.009 | 0.121 | 0.039 | 0.021 | 0.096 | 0.022 | -0.019 | 0.097 | -0.041 | 0.02
23 | BRD8 isoform 2 (UniProt Q9H0E9) | 0.157 | 0.016 | 0.029 | 0.082 | 0.035 | 0.055 | -0.152 | -0.044 | -0.027 | 0.021
24 | ATP5ME (UniProt P56385) | 0.013 | 0.037 | 0.136 | -0.007 | 0.085 | 0.051 | 0.023 | 0.002 | -0.051 | 0.013
25 | ACSL3 (UniProt O95573) | -0.005 | 0.055 | 0.092 | 0.351 (active) | 0.078 | 0.031 | 0.06 | 0.069 | -0.005 | 0.039
26 | ATAD3B (UniProt Q5T9A4) | -0.027 | -0.018 | -0.128 | -0.006 | -0.005 | -0.002 | -0.06 | 0.066 | 0.01 | -0.091
27 | ACAP2 (UniProt Q15057) | -0.002 | 0.054 | 0.062 | -0.05 | 0.056 | 0.037 | -0.032 | -0.012 | -0.042 | -0.013
28 | APPL1 (UniProt Q9UKG1) | -0.049 | 0.162 | 0.055 | 0.012 | 0.055 | 0.016 | 0.038 | -0.029 | 0.014 | 0.003
29 | AHSA1 (UniProt O95433) | 0.007 | 0.011 | 0.081 | -0.015 | 0.012 | 0.037 | 0.013 | 0.039 | -0.006 | 0.023
30 | BCCIP (UniProt Q9P287) | -0.024 | 0.045 | 0.019 | -0.027 | -0.029 | 0.015 | 0.013 | 0.035 | -0.036 | 0.114
